Assay outcomes deposited in PubChem by National Center for Advancing Translational Sciences (NCATS).
Luc counter: counter-screen: inhibitors of Kinase-Glo firefly luciferase; Q27757; 0.28% of 200,000 active; Kinase-Glo luciferase, ATP luminescence, 8 min; AID 1379; Potency, µM (titrated, usually from 38.3 µM), without a hit: at the top dose activity change, negative = inhibition, actives largely listed as inhibitors; note: % is set by controls: 0 for no effect and ±100 for the full control effect; nearly all actives have a fitted effect of over 60% in size
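Compound is pinned into ATP-containing buffer (10 uM ATP, imidazole pH 7.2, 7 mM MgCl2). Kinase-Glo luciferase reagent is then added. Light output is recorded following an 8-min room-temperature incubation.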
NPC1 promoter act: NPC1 promoter activation | Huh7 NPC1 promoter luciferase reporter, 24 h | Potency, µM (titrated, usually from 9.22 µM), for inactives: at the top dose activation, most hits filed as activators | 2.4% of 320,000 active | AID 485313; note: % of control where 0% means no effect; nearly all actives have a fitted effect of over 60% in size
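Huh7 cells stably carrying NPC1 promoter–luciferase, plated in Opti-MEM with 10% FBS for 2 h, were exposed to compound in DMSO for 24 h at 37 °C; luciferase reagent was added for 10 min and luminescence read.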
ELG1 genotoxic: inducers of genotoxicity in HEK293T ELG1-luciferase cells; HEK293T ELG1-luciferase reporter, luminescence, 16 h; Potency, µM (titrated, usually from 46 µM), without a hit: top-dose activity change, positive = activation, actives largely listed as activators; 1.3% of 330,000 active; note: % of control where 0% means no effect; nearly all actives have a fitted effect of over 60% in size
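Reporter readout depends on ELG1 protein level, which increases with genetic stress. After 16 hr compound exposure at 37 °C, luciferase activity was quantified using ONE-Glo.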
FLuc counter: firefly luciferase modulation, counter-screen for miR-21 project; purified FLuc, Km substrates, luminescence inhibition; Potency, µM (highest dose often 57.5 µM), inactives show at the top dose activity change, negative = inhibition, hits mostly inhibitors; 6.9% of 360,000 active;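 note: plate controls were vehicle for no effect and reference inhibitor for full effect; nearly all actives have a fitted effect of over 55% in size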
Target sequence (P08659 whole entry, looked up): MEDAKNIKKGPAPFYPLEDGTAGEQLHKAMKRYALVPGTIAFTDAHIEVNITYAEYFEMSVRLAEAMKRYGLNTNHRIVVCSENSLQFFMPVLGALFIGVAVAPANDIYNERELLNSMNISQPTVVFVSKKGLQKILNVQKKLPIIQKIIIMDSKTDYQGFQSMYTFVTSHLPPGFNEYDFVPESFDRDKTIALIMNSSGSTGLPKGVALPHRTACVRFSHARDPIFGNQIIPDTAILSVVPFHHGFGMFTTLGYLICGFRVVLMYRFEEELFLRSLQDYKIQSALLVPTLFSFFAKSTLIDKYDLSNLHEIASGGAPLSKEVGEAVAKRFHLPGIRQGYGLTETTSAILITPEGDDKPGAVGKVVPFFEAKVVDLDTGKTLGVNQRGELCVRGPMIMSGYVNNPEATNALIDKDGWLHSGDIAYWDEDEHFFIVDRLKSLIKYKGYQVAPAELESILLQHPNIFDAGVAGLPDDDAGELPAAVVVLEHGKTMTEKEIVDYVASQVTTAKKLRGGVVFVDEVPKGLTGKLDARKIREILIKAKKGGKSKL
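Purified P. pyralis luciferase, 10 nM final, with Km-level 10 uM D-luciferin and 10 uM ATP in 50 mM Tris acetate pH 7.5, 10 mM Mg acetate, 0.01% Tween-20, 0.05% BSA; 6-point qHTS titration about 60 µM downward; luminescence read.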
SMN2 splice enh: SMN2 splice variant enhancement | 2.8% of 210,000 active | AID 1458 | Potency, µM (doses to about 46.1 µM), without a hit: top-dose activity change, positive = activation, usual class: activators | HEK293 SMN2-luciferase splicing reporter, luminescence, 30-36 h; note: % of control where 0% means no effect; nearly all actives have a fitted effect of over 55% in size
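HEK293 cells carry an SMN2 minigene-luciferase reporter in which exon 7 inclusion puts luciferase in frame. Cells were seeded at 2000 cells/well, attached for 10-12 hours, then exposed to compounds for 30-36 hours at 37C before ONE-Glo luminescence.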
Rab9 promoter act: activates the Rab9 promoter; Huh7 Rab9 promoter-luciferase reporter, luminescence, 24 h; Potency, µM (series often up to 9.22 µM), for the others: at the top dose activation, negative = inhibition, hits mostly activators; 2.8% of 320,000 active; note: % of control where 0% means no effect; nearly all actives have a fitted effect of over 60% in size
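Promoter activation is measured as luciferase luminescence in Huh7 cells stably transfected with a Rab9 promoter–luciferase construct, following 24 h compound exposure at 37 °C and 10 min reagent incubation at ambient temperature.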
An asterisk follows results filed as active; ? = inconclusive; · = no result given; [ ] = another dose, or the depositor's remark. An excerpt weighted towards active compounds, which were near 7.5% of everything screened. Calls come from the whole dose curve; as a rule, active = well fitted curve in the direction sought with a large enough effect; inconclusive = small, poorly fitted or top-dose-only effect, or another doubt; inactive = no such curve, though single readings can be large; an effect the other way counts as inactive or inconclusive. Potency is the fitted concentration of half-maximal effect.

SMILES	Luc counter	NPC1 promoter act	ELG1 genotoxic	FLuc counter	SMN2 splice enh	Rab9 promoter act
COc1cc(/C=C2\SC(=S)N(NC(=O)c3cccc(O)c3)C2=O)ccc1O	·	3%	0%	11µM*	·	20%
O=C(NC1CC1)c1ccc(Cn2c(SCc3ccccc3F)nc3cccnc32)cc1	·	·	·	4.8µM*	·	·
Cc1cc(C(=O)NCCc2ccccc2)ccc1[N+](=O)[O-]	4%	2.2µM*	?	13µM*	11µM*	4µM*
NC(=S)c1ccc[n+]([C@@H]2O[C@@H](COP(=O)([O-])OP(=O)(O)OC[C@H]3O[C@@H](n4cnc5c(N)ncnc54)[C@H](OP(=O)(O)O)[C@@H]3O)C(O)C2O)c1 (stereo not given in full)	·	3%[46.1 µM]	·	·	·	-6%[46.1 µM]
CCOc1ccc(S(=O)(=O)Nc2cccc(C(=O)NCC3CCCO3)c2)cc1 (stereo not given)	·	-2%	-3%	6%	·	-3%
N#Cc1c(-n2ncnc2-c2cccc(Cl)c2)sc2c1CCCCC2	·	·	·	1.5µM*	1%	·
Cc1ccc(-n2nc(C)c3c(C(=O)Nc4ccc(C)cc4Cl)cc(C)nc32)cc1	·	·	·	-6%	·	·
COc1ccc(-c2csc(Nc3cccc(C)n3)n2)cc1	·	0.89µM*	4.6µM*	2.7µM*	·	0.89µM*
O=C(CSc1nc(=O)[nH]c2c1CCC2)NCc1ccc(Cl)cc1	·	·	·	4%	·	·
CCOC(=O)C1CCN(C(=O)C2CCN(c3nc4ccc(OC)cc4s3)CC2)CC1	-1%	-8%	-10%	15µM*	-45%	-11%
COc1ccc([N+](=O)[O-])cc1N(CC(O)CN1C(=O)NC(C)(C)C1=O)S(=O)(=O)c1ccccc1 (stereo not given)	·	-8%	4%	0%	·	-4%
COc1cccc(C(=O)Nc2sc3c(c2C#N)CCN(C(C)=O)C3)c1	2%	-27%	?	15µM*	-27%	0%
COCc1nc(-c2ccc(-c3ccc(OC)cc3)nc2OC)no1	2%	13%	12%	?	19%	24%
COc1ccc2c(c1OC)C(=O)N1c3ccccc3SC21 (stereo not given)	-3%	2.5µM*	?	2.4µM*	11µM*	2.8µM*
CCc1ccc(NC(=O)c2ccc3c(=O)n4nc(Nc5ccccc5C)sc4nc3c2)cc1	·	·	·	-6%	·	·
Cc1c(C)c2ccc(OCC(=O)Nc3nccs3)cc2oc1=O	·	0.28µM*	1µM*	0.95µM*	·	0.5µM*
CCCN1CCC(Oc2cccc(C(=O)NCCc3ccccc3)c2)CC1	·	-1%	4%	?	·	6%
Cn1c(C(=O)N2CCC(C(=O)NCCc3ccc(S(N)(=O)=O)cc3)CC2)cc2sccc21	·	·	·	-2%	16%	·
Cc1cc(-n2c(C)nc3ccccc3c2=O)ccc1NC(=O)c1ccc(C)c([N+](=O)[O-])c1	·	·	·	-14%	·	·
COc1cc(/C=N/Nc2ccc(C(F)(F)F)cn2)ccc1O	1%	1%	16%	?	25%	11%
COc1ccc2nc(NC(=O)c3ccc(NC(=O)C4CCCO4)cc3)sc2c1 (stereo not given)	·	21%	-10%	9.5µM*	·	18%
COc1cc(NC(=O)c2cc3ccccc3o2)ccc1NC(=O)c1ccco1	·	-5%	-2%	-2%	·	-10%
Cc1cc(C2=NNC(=NC3CC3)SC2)c(C)n1-c1ccccc1F	11µM*	-24%	-11%	0.21µM*	-93%	-37%
Cc1ccc2nc3sc(C(=O)N4CCOCC4)c(N)c3cc2c1	-27%	0.25µM*	?	0.12µM*	-73%	0.11µM*
O=C1NC(c2cccc([N+](=O)[O-])c2)Oc2ccccc21 (stereo not given)	3%	0%	-3%	0%	-26%	1%
SMILES	Luc counter	NPC1 promoter act	ELG1 genotoxic	FLuc counter	SMN2 splice enh	Rab9 promoter act
O=C(COc1cccnc1[N+](=O)[O-])c1c[nH]c2ccccc12	·	17%	6%	?	·	12%
COC(=O)c1ccc2c(c1)N(Cc1ccccc1)C(=O)c1ccccc1S2(=O)=O	·	·	·	2%	·	·
N/C(=N\OC(=O)c1ccccc1Cl)c1ccc(Cl)cc1	-3%	20%	2.6µM*	1.3µM*	16µM*	?
O=C1/C(=C/c2cccc(F)c2)Oc2cc(O)ccc21	·	19%	1%	11µM*	·	5%
CCOC(=O)c1ccc(-n2c(N)c(C(=O)NCc3ccco3)sc2=S)cc1	-6%	1%	-5%	-19%	4%	-1%
Cn1c(C(=O)N2CCN(c3ccccc3)CC2)cc2cc(Cl)ccc21	·	-1%	0%	-4%	·	0%
CCOc1ccc(NC(=O)CC2C(=O)N(c3ccc(Cl)cc3)C(=O)N2Cc2cccs2)cc1 (stereo not given)	·	·	·	1%	·	·
CC(=O)Nc1ccc(-c2csc(N/N=C(/C)c3ccccc3)n2)cc1	·	24%	-11%	21µM*	·	10%
Cc1cccc(C(=O)NC(=S)Nc2ccccc2C(F)(F)F)c1	-2%	17%	-1%	-19%	2%	12%
O=C(CSc1ccc(-c2ccncc2)nn1)N1CCN(c2ccccc2)CC1	-3%	-11%	-9%	2%	-28%	-18%
O=C(CCc1nnc(C2CCCCC2)o1)N1CCN(c2ccccc2F)CC1	·	2.5µM*	?	12µM*	·	3.5µM*
Cc1ccc(NC(=O)C2CSC3(C)CCC(=O)N23)cc1S(=O)(=O)N1CCCCCC1 (stereo not given)	·	1%	1%	-11%	·	-2%
Cc1cccc(NC(=O)/C(C#N)=C/c2ccc(Cl)cc2)n1	·	1%	-3%	2.4µM*	·	0%
Cc1ccc(-c2ccc(SCC(=O)N3CCc4ccccc43)nn2)cc1	-3%	1%	10%	?	23%	16%
COc1ccc(/C=C(\C#N)C(=O)Nc2cccc(C)n2)cc1	·	0%	2%	0.95µM*	·	5%
CCOc1cccc(C(=O)Nc2ccc3ccccc3c2)c1	·	2.2µM*	0.46µM*	0.48µM*	·	0.56µM*
COc1ccccc1CCNC(=O)c1cc(COc2cccc(C(F)(F)F)c2)on1	·	1%	-2%	1%	·	-4%
COc1ccc(-c2nc(-c3cccs3)no2)cc1	·	0.32µM*	?	0.085µM*	·	0.1µM*
COc1ccccc1Nc1cc(C(=O)NC2CCCC2)c2ccccc2n1	·	1%	1%	12µM*	-6%	0%
Cc1ccc(Nc2nnc(SCC(=O)NCCN3C(=O)CSC3=O)s2)cc1C	·	?	?	1.7µM*	·	26%
CCCCCCCCCCCCCCC[C@@H](O)[C@H](CO)NC(C)=O	-1%	·	·	·	-7%	·
CCc1ccc(CNC(=O)Cc2ccc(NC(=O)C3=C(C)OCCS3)cc2)cc1	·	?	?	2.4µM*	·	10%
Cc1cnc(C(=O)Nc2ccc3c(c2)CCC3)cn1	-5%	?	?	2.4µM*	11µM*	0.5µM*
Cc1cc(=O)oc2cc(NC(=O)C(C)N3C(=O)C4CCCCC4C3=O)ccc12 (stereo not given)	·	-5%	-2%	·	·	0%
O=C(Nc1ccccc1)n1cc(-c2ccccn2)c(N2CCOCC2)n1	-2%	0%	-2%	-12%	20%	4%
